The full ranking holds about 35,000 sequences; the median of “fluorescence intensity (a.u.)” is about 10,000, and the highest 2% start at about 52,000. The full list was thinned out, with the highest values kept by preference.
These sequences were tested against T1, OsWOX13 (Oryza sativa, UniProt Q5QMM3 1-267) (assay: protein-binding microarray (RPBM); PBS, 2% BSA, 51.3 ng/ul salmon testes DNA, 50 uM zinc acetate, 200 nM TF, 25 C, 1 h; high values mean tight binding). Details: protein: recombinant; tags: N-terminal polyhistidine and DsRed monomer fusion (pET32a); label: CyDye5-dUTP incorporated in the synthesized complementary strand; 3' TTTTT single-stranded linker to array surface; dsDNA, one strand shown.
T1 sequence: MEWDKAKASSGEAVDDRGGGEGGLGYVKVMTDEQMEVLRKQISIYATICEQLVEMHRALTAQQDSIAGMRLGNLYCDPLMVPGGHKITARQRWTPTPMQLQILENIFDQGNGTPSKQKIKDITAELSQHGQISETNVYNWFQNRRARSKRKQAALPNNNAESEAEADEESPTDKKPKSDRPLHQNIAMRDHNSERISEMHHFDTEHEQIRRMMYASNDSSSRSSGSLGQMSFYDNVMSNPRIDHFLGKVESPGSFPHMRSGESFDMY
How it was run: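 Binding signal here means per-feature fluorescence intensity in arbitrary units. The values were read on an Axon 4000B scanner after a custom Agilent array, double-stranded by primer extension with Cy5-dUTP, was incubated with 200 nM protein at 25 °C for 1 h in PBS with 2% BSA, salmon testes DNA and 50 µM zinc acetate, then washed. The proteins were transcription factors with an N-terminal polyhistidine tag and DsRed, expressed in E. coli BL21-CodonPlus and purified on Ni–NTA.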
With “GGGTGCTGAAATTGATATACGATCAATTGTTGTCGGTGATCGGAGTCACCTAGTGCAG” the binding signal was 14000 fluorescence intensity (a.u.). For “GTGATTGGCGCGATCCGTGCGCTTGCCGTCTTGCCGGCGTCGGAGTCACCTAGTGCAG”, the binding signal was 30100 fluorescence intensity (a.u.). In the case of “TATTCAATAACTAAATTAATGCCTGATTTACGTTGTTCGTCGGAGTCACCTAGTGCAG”, the binding signal is reported as 17400 fluorescence intensity (a.u.). With “AAACTGATTCTTTGATTATTGACGTCTCATAGACCTACGTCGGAGTCACCTAGTGCAG” the binding signal was 31600 fluorescence intensity (a.u.). “AGTAATTTTGGTACAATTAATAAATAAATCTGATACCTCACGGAGTCACCTAGTGCAG” was tested, and the binding signal was 21200 fluorescence intensity (a.u.). In the case of “TTTATAATTAGTATCAAAACATCCGATATGATAGTTACTTCGGAGTCACCTAGTGCAG”, the binding signal is reported as 17100 fluorescence intensity (a.u.). “GTGATTGATGTAAATGCCTTAACGGTCCAGCACCTCAGCTCGGAGTCACCTAGTGCAG” was tested, and the binding signal was 61200 fluorescence intensity (a.u.). “AAGCTTCCTTTGATTGATCCGACTCCACCAAGAACACGATCGGAGTCACCTAGTGCAG” was tested, and the binding signal was 22000 fluorescence intensity (a.u.). “CTGAGGACACTTAATGATTGATGCTCATAATATATTGTTTCGGAGTCACCTAGTGCAG” was tested, and the binding signal was 17300 fluorescence intensity (a.u.). “ACTTGTGTGATGTTTGGATTGATGCCAAAACTTGCCAAATCGGAGTCACCTAGTGCAG” was tested, and the binding signal was 3930 fluorescence intensity (a.u.). In the case of “AATTTGATTGATTTTACTCTCGAGCCAATTGAGATGTCTGCGGAGTCACCTAGTGCAG”, the binding signal is reported as 64800 fluorescence intensity (a.u.). “TGTTGATTATAATTAAACACAACAAACAGACTCGAAGCAACGGAGTCACCTAGTGCAG” was tested, and the binding signal was 48200 fluorescence intensity (a.u.). With “TTTTATAATTATATAGCACACCCCACTTCACACGCATATCCGGAGTCACCTAGTGCAG” the binding signal was 15300 fluorescence intensity (a.u.). For “GACGCGTCGGTGCTGATTGACTCGACGGCCGGCAACGTGGCGGAGTCACCTAGTGCAG”, the binding signal was 22800 fluorescence intensity (a.u.). In the case of “AACCAATTTATATTGTCAGAAGAAAATGCATTATATAGGTCGGAGTCACCTAGTGCAG”, the binding signal is reported as 6730 fluorescence intensity (a.u.). In the case of “CAAAACTAAAATGTTATCATATAATTATATATTTAAGACCCGGAGTCACCTAGTGCAG”, the binding signal is reported as 8760 fluorescence intensity (a.u.). In the case of “TTATAATTACTACATTATAATAAAAGTAAAATTGTATTTACGGAGTCACCTAGTGCAG”, the binding signal is reported as 12100 fluorescence intensity (a.u.). “CCTCGCGCGCAGATAATTATCACAACTTATGGGGAGCTTGCGGAGTCACCTAGTGCAG” was tested, and the binding signal was 3290 fluorescence intensity (a.u.). “ATAAATTGATGCCCAATTTTCGAAGATGCTCATAGGGGTGCGGAGTCACCTAGTGCAG” was tested, and the binding signal was 52500 fluorescence intensity (a.u.). With “CATTGATTGGCCAGCCGAGGTCTAGCCTCAACCTAGCGTGCGGAGTCACCTAGTGCAG” the binding signal was 54800 fluorescence intensity (a.u.). In the case of “ACTAGACAATTTGAATTTACAACTATATATACTCCCAATCCGGAGTCACCTAGTGCAG”, the binding signal is reported as 3250 fluorescence intensity (a.u.). For “AGATGATTGATTTTCAGGTGATGAACAGGGTTACTGTTTTCGGAGTCACCTAGTGCAG”, the binding signal was 63000 fluorescence intensity (a.u.). With “TAGATTAATTTGTCATCAAAACACCCTCATATAATTAATTCGGAGTCACCTAGTGCAG” the binding signal was 19200 fluorescence intensity (a.u.). With “TCATGATTAAGATGGGCTCACTATGTAATTTTATTTATAACGGAGTCACCTAGTGCAG” the binding signal was 8240 fluorescence intensity (a.u.). For “CTTCTTGATTGATTTATACTAACTGCGCACACACTTTATTCGGAGTCACCTAGTGCAG”, the binding signal was 55200 fluorescence intensity (a.u.). In the case of “CCGGGTGATTGGCATGAATCTGAATGGCTGAATCCTGATGCGGAGTCACCTAGTGCAG”, the binding signal is reported as 53400 fluorescence intensity (a.u.). In the case of “CCCAAATAGAAGTAGAATTGAGACACTGAGTGGTGCAAAGCGGAGTCACCTAGTGCAG”, the binding signal is reported as 3400 fluorescence intensity (a.u.). For “GTTAATTAATTATATTATAATAATTCTCTCAATTTGTCGCCGGAGTCACCTAGTGCAG”, the binding signal was 65500 fluorescence intensity (a.u.). With “CATATTGACAGCTTTGTAATTGCATTTGACAGGTTCAACCCGGAGTCACCTAGTGCAG” the binding signal was 60500 fluorescence intensity (a.u.). In the case of “CCAAATGATATAATCATGGCACATGGAGTACTGCTTAAGACGGAGTCACCTAGTGCAG”, the binding signal is reported as 9170 fluorescence intensity (a.u.). “TATAGATTAGAGAATTAGTGGAGAACAAAATATAATAAAGCGGAGTCACCTAGTGCAG” was tested, and the binding signal was 5050 fluorescence intensity (a.u.). “TTTAGACAGTAATTAAAGTCGAATTACATTGCATTGTTCGCGGAGTCACCTAGTGCAG” was tested, and the binding signal was 40300 fluorescence intensity (a.u.). “CTGGAATGAGTGGTGGTTGATTGTTTAGTGTTTACTGTTCCGGAGTCACCTAGTGCAG” was tested, and the binding signal was 18500 fluorescence intensity (a.u.). For “AACTAAAACACAGAAATTGATAGTCCAGCAAAACTAGCCCCGGAGTCACCTAGTGCAG”, the binding signal was 5180 fluorescence intensity (a.u.). For “AATAAAACTTACATGAGTTAATTGAGTGAGAAATTAATTCCGGAGTCACCTAGTGCAG”, the binding signal was 4550 fluorescence intensity (a.u.). With “TGTATTCATCATCTAAATTATTGTTCATAAACCTATAGGCCGGAGTCACCTAGTGCAG” the binding signal was 3420 fluorescence intensity (a.u.). For “CAAATTTAAATTTGAATTATATCCGATTTAAATTTGAATTCGGAGTCACCTAGTGCAG”, the binding signal was 21800 fluorescence intensity (a.u.). With “GCGCTGATACTTGTAATCAATCAACTCATCAGCATGGTCTCGGAGTCACCTAGTGCAG” the binding signal was 26100 fluorescence intensity (a.u.). “TGCCAACTTATCCATCAATTGAGATTAATGATTTGGTCTTCGGAGTCACCTAGTGCAG” was tested, and the binding signal was 13900 fluorescence intensity (a.u.). For “GATAATTTGGTCATTGCTAAAATATTTGGGAAAAGTTAGCCGGAGTCACCTAGTGCAG”, the binding signal was 23700 fluorescence intensity (a.u.). “CAAAATATACTAATTTCTTCAAGCAAAGGTCCAGCCCATCCGGAGTCACCTAGTGCAG” was tested, and the binding signal was 3240 fluorescence intensity (a.u.). For “ATCTGTCACATTAGACATAAATAAAATATTTGCGAAATGTCGGAGTCACCTAGTGCAG”, the binding signal was 3540 fluorescence intensity (a.u.). With “ATGTATTTGCTATTAAATTAATTATAGATGATTTAGAGCTCGGAGTCACCTAGTGCAG” the binding signal was 16300 fluorescence intensity (a.u.).
